Screens as filed in PubChem BioAssay.
NSD2 HMT inh = inhibitors of human histone methyltransferase NSD2; O96028; NSD2 peptide methylation, AlphaScreen, 120 min; inhibition, % at 12.5 µM; 310,000 compounds, 0.54% hits; in the data active = inhibition above about 50%
Target sequence (O96028 whole entry, looked up): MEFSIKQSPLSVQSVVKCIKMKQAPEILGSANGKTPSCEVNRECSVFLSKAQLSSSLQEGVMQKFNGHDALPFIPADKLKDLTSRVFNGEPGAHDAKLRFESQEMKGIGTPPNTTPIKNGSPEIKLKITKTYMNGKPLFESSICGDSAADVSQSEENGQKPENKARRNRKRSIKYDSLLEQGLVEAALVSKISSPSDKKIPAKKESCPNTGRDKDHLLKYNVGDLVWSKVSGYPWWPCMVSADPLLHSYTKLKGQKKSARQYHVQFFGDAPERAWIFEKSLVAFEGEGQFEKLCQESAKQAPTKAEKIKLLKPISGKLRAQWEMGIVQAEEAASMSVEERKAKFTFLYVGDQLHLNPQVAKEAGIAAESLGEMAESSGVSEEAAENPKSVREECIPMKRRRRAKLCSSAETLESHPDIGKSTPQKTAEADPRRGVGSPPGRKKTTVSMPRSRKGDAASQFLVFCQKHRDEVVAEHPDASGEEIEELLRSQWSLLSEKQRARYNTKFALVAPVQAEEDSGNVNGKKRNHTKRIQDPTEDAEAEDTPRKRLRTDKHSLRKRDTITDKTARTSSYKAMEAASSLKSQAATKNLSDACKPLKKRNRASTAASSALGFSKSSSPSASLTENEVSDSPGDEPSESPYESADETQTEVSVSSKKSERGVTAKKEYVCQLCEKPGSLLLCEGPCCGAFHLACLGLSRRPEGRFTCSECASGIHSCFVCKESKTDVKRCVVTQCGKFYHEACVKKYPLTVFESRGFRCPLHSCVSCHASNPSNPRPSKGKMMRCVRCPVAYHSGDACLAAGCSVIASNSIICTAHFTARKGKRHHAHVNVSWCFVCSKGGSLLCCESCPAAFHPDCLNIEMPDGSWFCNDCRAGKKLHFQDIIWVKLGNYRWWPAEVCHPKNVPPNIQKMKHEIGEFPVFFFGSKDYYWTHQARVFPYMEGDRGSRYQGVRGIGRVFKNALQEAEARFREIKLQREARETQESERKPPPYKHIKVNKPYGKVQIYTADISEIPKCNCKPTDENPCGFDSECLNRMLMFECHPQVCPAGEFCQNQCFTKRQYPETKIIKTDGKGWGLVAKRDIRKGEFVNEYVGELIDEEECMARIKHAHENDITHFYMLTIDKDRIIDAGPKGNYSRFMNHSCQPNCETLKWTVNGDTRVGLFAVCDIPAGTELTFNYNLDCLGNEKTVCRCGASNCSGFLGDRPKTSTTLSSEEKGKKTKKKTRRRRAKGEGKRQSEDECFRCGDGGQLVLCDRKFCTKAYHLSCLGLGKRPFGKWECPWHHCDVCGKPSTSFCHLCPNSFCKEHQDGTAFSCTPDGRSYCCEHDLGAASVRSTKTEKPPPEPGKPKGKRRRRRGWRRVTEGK
Wnt act = activators of Wnt/beta-catenin signaling. 300,000 compounds, 1.2% hits. activation, % at 9.35 µM. AID 743398. Wnt/beta-catenin reporter cell assay, activator, plate reader; in the data active = activation above about 30%, passing the limit was not always enough
Glyco luc inh = blocks N-linked glycosylation in D54 reporter cells; reporter increase, % at 12.5 µM; 360,000 compounds, 0.23% hits; D54 ERlucT glycosylation luciferase reporter, 24 h; percent of 100 nM tunicamycin response;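 active = mean luciferase reporter signal, scaled so untreated is 0 and the glycosylation-blocking control 100, at or above a set limit in every replicate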;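 also: luciferase carries N-glycosylation sites so blocking glycosylation raises the light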
MITF act = activators of MITF-driven TRPM1 promoter activity in SK-MEL-5 cells; 300,000 compounds, 0.75% hits; SK-MEL-5 TRPM1-promoter luciferase, 24 h; % of positive control, neutral wells = 0; AID 588334; activation, % at 12.5 µM;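 active = mean activation of at least 80% with every replicate also reaching 80%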
PfHsp90 yeast 2 = inhibits growth of yeast expressing Plasmodium falciparum Hsp90. S. cerevisiae expressing PfHsp90, BacTiter-Glo ATP, 48 h; yeast lacking PDR1 and PDR3 efflux regulators. inhibition, % at 9.4 µM. 310,000 compounds, 0.32% hits;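 active = every replicate shows inhibition above about 80%, whatever the replicate mean, limit read from the data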
TRPM1 prom inh = MITF TRPM1 promoter inhibition in SK-MEL-5 cells. SK-MEL-5 TRPM1 promoter luciferase, 24 h. inhibition, % at 12.5 µM. 330,000 compounds, 0.83% hits. AID 488899;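 active = mean inhibition across replicates of 60% or more, whatever share of single replicates reaches that level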
AlphaScreen art = counter-screen for NSD2 inhibitors: AlphaScreen artifacts. AlphaScreen artifact counterscreen, preloaded methylated H4 peptide. shares compounds with NSD2 HMT inh. AC35, µM (series often up to 10 µM). 1,500 compounds, 9.4% hits; call rule not given here
Of the large screens only hits and unclear results are named; the others gave an inactive call (follow-up assays come after a bar, where shown). The list is not random: actives were taken first. Their share in the collection is about 2.9%.

CCC(=O)Nc1sc(C(=O)Nc2ccccc2F)c(C)c1C(=O)OC	MITF act inconclusive
COc1cc(/C=C2/C(C)=C(C#N)c3nc(N)c(C#N)c(C)c32)ccc1OCC(=O)O	none (no result: Glyco luc inh)
O=C(/C=C/c1cccnc1)c1ccc(F)cc1	none (no result: Wnt act, Glyco luc inh, MITF act, PfHsp90 yeast 2, TRPM1 prom inh)
O=C(Nc1ncccc1O)c1c(O)c2ccccc2[nH]c1=O	none
CCN(CC)C(=O)COC(=O)C1=NN(c2cc(C)ccc2C)C(=O)CC1	NSD2 HMT inh 58.6 | AlphaScreen art inactive
CCCCC(=O)OCc1cn(-c2ccc(Cl)cc2)nn1	NSD2 HMT inh 120.8 (no result: Wnt act) | AlphaScreen art inactive
CC(=O)C(C(C)=O)C1(O)C(=O)c2ccccc2C1=O	NSD2 HMT inh 103.6 | AlphaScreen art inactive
CCCCC(=O)NC(c1ccc(OC)cc1)c1ccc2cccnc2c1O (stereo unspecified)	none (no result: MITF act, PfHsp90 yeast 2, TRPM1 prom inh)
Cc1c(-c2ccc(/C=N/NC(=O)C(=O)Nc3ccccc3F)o2)cccc1[N+](=O)[O-]	NSD2 HMT inh 64.2 (no result: MITF act, PfHsp90 yeast 2, TRPM1 prom inh) | AlphaScreen art inactive
COc1ccc(C(=O)NCCCc2ccccc2)cc1OC	none (no result: MITF act)
CCOC(=O)c1c(-c2ccc(Cl)cc2)csc1/N=C/C1C(=O)CC(C)(C)CC1=O	none (no result: Wnt act, Glyco luc inh, MITF act, PfHsp90 yeast 2, TRPM1 prom inh)
COc1ccc(OC)c(Cc2nnc(CCC(=O)N3CCCCC3c3nccs3)o2)c1 (stereo unspecified)	Wnt act 40
COc1ccc(NC(=S)Nc2ccc3nsnc3c2)cc1	NSD2 HMT inh 136.6 | AlphaScreen art inactive
O=[N+]([O-])c1c(Nc2ccccc2O)ccc2nonc12	none
O=C(O)c1ccc2nc(-c3ccco3)c(-c3ccco3)nc2c1	NSD2 HMT inh 185.7 | AlphaScreen art inactive
O=C(N[C@H](C(=O)N1CCC[C@H]1C(=O)NCc1ccccc1)C1CCCCC1)c1ccc(Cl)c(Cl)c1	none (no result: NSD2 HMT inh, Glyco luc inh, MITF act, PfHsp90 yeast 2, TRPM1 prom inh)
O=C(CN1CCN(S(=O)(=O)c2ccc(Br)cc2)CC1)c1ccc(O)c(O)c1	NSD2 HMT inh 79.7 | AlphaScreen art inactive
C/C(NCCc1ccccc1)=C1/CCOC1=O	NSD2 HMT inh 65.0 (no result: MITF act, PfHsp90 yeast 2, TRPM1 prom inh) | AlphaScreen art inactive
CNCCC1Sc2ccccc2Oc2ccccc21 (stereo unspecified)	NSD2 HMT inh 100.4 | AlphaScreen art inactive
CCN(CC)CCNC(=O)CN1C(=O)COc2ccc(S(=O)(=O)N3CCOCC3)cc21	NSD2 HMT inh 81.0 | AlphaScreen art inactive
CC(=O)c1ccc(N2C(=O)C3C(C2=O)C(C(=O)c2ccc(Cl)cc2)N2CCCC32)cc1 (stereo unspecified)	none (no result: Wnt act, Glyco luc inh, MITF act, PfHsp90 yeast 2, TRPM1 prom inh)
CCOC(=O)C1=C(COC(=O)c2ccc([N+](=O)[O-])s2)NC(=O)NC1C (stereo unspecified)	NSD2 HMT inh 103.6, TRPM1 prom inh 62.1 (no result: PfHsp90 yeast 2) | AlphaScreen art inactive
CCCN(CCC)CCNC(=O)c1cc2c(-c3ccccc3F)nn(C)c2s1	NSD2 HMT inh 53.3 | AlphaScreen art inactive
CNCc1ccccc1Sc1ccc(O)c(O)c1	NSD2 HMT inh 63.8 | AlphaScreen art inactive
COc1ccc(CN2C(=O)CSCC2(C)C(=O)NCc2ccccc2)cc1 (stereo unspecified)	none (no result: NSD2 HMT inh, Glyco luc inh, MITF act, PfHsp90 yeast 2, TRPM1 prom inh)
COc1ccc(/C=C(\C#N)C(=O)N2COCC2(C)C)cc1	NSD2 HMT inh 59.4 | AlphaScreen art inactive
Clc1ccc(CN2CCN(N=Cc3c4ccccc4cc4ccccc34)CC2)cc1	none (no result: Wnt act, Glyco luc inh, MITF act, PfHsp90 yeast 2, TRPM1 prom inh)
CCn1cc(/C=C/c2cc[n+](C)cc2)c2ccccc21	none
O=C(COC(=O)c1ccc([N+](=O)[O-])o1)NC1CCCC1	none (no result: PfHsp90 yeast 2)
CCSc1nnc(COc2ccccc2)n1CC	none
CC[n+]1c(/C=C/c2c[nH]c3ccccc23)ccc2cc(C)ccc21	NSD2 HMT inh 107.9, TRPM1 prom inh 74.5 (no result: Glyco luc inh) | AlphaScreen art inactive
COc1ccc(S(=O)(=O)N(C)CC(=O)NCCN2CCOCC2)cc1Cl	NSD2 HMT inh 86.5 | AlphaScreen art inactive
CCN1CCC2(CCN(C(=O)c3cc(COc4cc(C)ccc4C)on3)C2)C1 (stereo unspecified)	none
COC1=C(c2ccccc2)C(=O)c2ccccc2C1=O	NSD2 HMT inh 80.7, PfHsp90 yeast 2 inconclusive, TRPM1 prom inh 75.1 | AlphaScreen art inactive
O=C(COC(=O)c1ccc([N+](=O)[O-])o1)NC1CCCCC1	none
